# Source: PubChem
# CYP2C19 activ = activators of human cytochrome P450 2C19 | recombinant CYP2C19, luciferin-H EGE luminescence; active compounds read high; 0 = fully inhibited enzyme, 1 = untreated enzyme | 96,000 tested, under 10 active | P33261 | activation factor at 5 µM | AID 1025;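 active = activation factor of at least 2 at 5 µM in the primary screen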;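 also: 0 = wells with 2.5 mM tranylcypromine and 1 = vehicle-only wells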
# CYP2C9 inhib = human CYP2C9 inhibition | CYP2C9 Supersomes, luciferin-H conversion, luminescence | inhibition, % at 5 µM | 96,000 compounds, 20% hits | AID 777;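 active = blocking of liver enzyme CYP2C9 beyond about 50% at 5 µM, limit read from the data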
# Target sequence (P11712 whole entry, looked up): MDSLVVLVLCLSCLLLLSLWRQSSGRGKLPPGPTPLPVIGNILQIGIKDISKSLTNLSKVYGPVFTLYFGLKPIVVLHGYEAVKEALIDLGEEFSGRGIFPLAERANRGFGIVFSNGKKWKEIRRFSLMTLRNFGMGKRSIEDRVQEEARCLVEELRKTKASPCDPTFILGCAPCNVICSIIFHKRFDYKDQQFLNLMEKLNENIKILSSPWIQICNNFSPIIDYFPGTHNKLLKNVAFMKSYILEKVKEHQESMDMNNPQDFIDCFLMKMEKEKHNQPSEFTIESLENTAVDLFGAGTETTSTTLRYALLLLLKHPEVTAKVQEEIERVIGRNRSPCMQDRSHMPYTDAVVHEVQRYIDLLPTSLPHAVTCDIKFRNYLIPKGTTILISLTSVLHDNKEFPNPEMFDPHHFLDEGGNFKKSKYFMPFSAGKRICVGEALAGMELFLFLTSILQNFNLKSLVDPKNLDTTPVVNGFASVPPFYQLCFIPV
# PostGolgi ctrl = inhibits growth of the yeast control strain; efflux-deficient yeast background strain, growth absorbance A615, 16 h; inhibition, % at 10 µM; 98,000 compounds, 5% hits; AID 738
# CYP2C9 activ = CYP2C9 (human) activation; P11712; recombinant CYP2C9, luciferin-H conversion, luminescence; active compounds read high; factor 1 = untreated enzyme, 0 = blocked; activation factor at 5 µM; 96,000 compounds, 1.4% hits;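 active = activation factor of 2 or more for CYP2C9 at a 5 µM dose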;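 also: 0 = sulfaphenazole-blocked wells and 1 = vehicle-only wells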
# CYP2C19 inhib = blocks human cytochrome P450 2C19 | P33261 | CYP2C19 Supersomes, luciferin-H EGE luminescence, 30 min | 96,000 compounds, 21% hits | inhibition, % at 5 µM;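 active = CYP2C19 inhibition above a set limit at 5 µM in the primary screen, cut at about 50% in these data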;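 also: plate controls were negative control wells for no effect and 2.5 mM tranylcypromine positive control for full effect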
# PostGolgi yeast = growth inhibition of a yeast mutant, post-Golgi transport screen; post-Golgi transport phenotypic cell assay; inhibition, % at 10 µM; 98,000 compounds, 0.9% hits;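 also: yeast cells grown in 1536-well plates; yeast grown about 18 h at 30C before absorbance read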
# * = called active by the depositor; / = not tested or not shown; ! = a repeat was not active. The list is not random: actives were taken first. Their share in the collection is about 32%. Rule as the data show it, unless noted: active = inhibition above about 30%; inactive = the rest.
SMILES,CYP2C19 activ,CYP2C9 inhib,PostGolgi ctrl,CYP2C9 activ,CYP2C19 inhib,PostGolgi yeast
Cc1nccn1S(=O)(=O)c1ccc(Br)cc1Br,0.3,10,-5,0.9,66*,10
COc1ccc(-c2noc(CN3CCC(Cc4ccccc4)CC3)n2)cc1,0.3,71*,/,0.3,66*,/
CC1CCCC(NC(=O)c2n[nH]c(=O)c3ccccc23)C1C (stereo not given),0.9,20,3,0.8,5,8
COc1cccc(C(=O)NCCN2CCOCC2)c1,1.1,-20,7,1.2,-6,6
COc1cc(/C=C2\OC(=O)c3c(OC)cccc32)ccc1O,0,95*,6,0.1,97*,2
COCCn1nnnc1C(c1cccc(OC)c1OC)N1CCN(C2CCCCC2)CC1 (stereo not given),1,12,-1,0.9,2,-2
FC(F)(F)c1cc(-c2ccccc2)nc(N2CCCCCC2)n1,1,-4,2,1,-3,5
Cc1ccccc1C(=O)c1cccn1CC(=O)NCc1ccco1,0.9,5,11,0.9,10,3
S=C(NCCC(c1ccccc1)c1ccccc1)Nc1ccccc1Cl,0.4,66*,9,0.3,55*,3
O=C(Nc1nc(-c2ccc(Cl)s2)cs1)c1ccncc1,0.5,29,2,0.7,51*,15
O=C(CSc1nnc(-c2ccccn2)n1Cc1ccco1)c1ccc(Cl)cc1,0.7,71*,20,0.3,27,9
O=C(O)CCCCC1SCC2NC(=O)NC21 (stereo not given),1.1,1,9,1,-5,-5
Cc1ccc(OC(F)F)c(NC(=O)Nc2cccc(C(F)(F)F)c2)c1,0.9,15,56*,0.9,12,-2
CCSc1nnc(NC(=O)CSc2ncccn2)s1,0.9,-2,-4,1,8,-2
Cc1cc(SCC(=O)Nc2ccccc2)nc(C)n1,0.8,-5,1,1.1,20,7
CCOC(=O)c1cnn(-c2cccc(Cl)c2)c1N,0.4,42,13,0.6,62*,-3
Cn1nc([N+](=O)[O-])nc1Sc1nnc(-c2ccccc2)o1,0.8,52*,26,0.5,19,1
CCC(C)n1c(=O)c(C(=O)Nc2ccccc2S(N)(=O)=O)c(O)c2ccccc21 (stereo not given),1,0,30*,1,-5,12
CCn1c(SCC(N)=O)nc2c(c1=O)C1(CCCC1)Cc1ccccc1-2,1,21,50*,0.8,-2,-10
Cc1cccc(C)c1NC(=O)C1(NC(=O)C2CCCN2C(=O)OC(C)(C)C)CCCCC1 (stereo not given),1.1,-12,7,1.1,-14,-1
COC(=O)c1ccc(COC(=O)C23CC4CC(CC(O)(C4)C2)C3)o1,0.7,24,-4,0.8,27,-2
Cc1ccccc1CN(c1ccc(C(=O)Nc2cccnc2)cc1)S(C)(=O)=O,0,96*,6,0,98*,-6
O=C(Cc1ccc(-n2cccc2)cc1)N1CCc2ccccc21,0.4,11,8,0.9,59*,-4
O=C(O)CNC(=O)C1COc2ccccc2O1 (stereo not given),0.9,26,13,0.7,8,0
C=CCSc1nnc2c(n1)OC=Nc1ccc(Br)cc1-2,0.5,60*,4,0.4,53*,13
CN(C)C(=C(C#N)C#N)N1CCN(c2ccc(Cl)c(Cl)c2)CC1,0.4,64*,10,0.4,56*,7
N/C(=N\OS(=O)(=O)c1ccc(Cl)cc1)c1ccncc1,0.3,81*,4,0.2,68*,-7
CC(C)(C)NC(=O)c1ccc(Sc2ccccc2)c([N+](=O)[O-])c1,0.3,92*,8,0.1,70*,0
COC(=O)C1=C(C)NC(=O)/C1=C\c1cccs1,0.7,57*,8,0.4,26,9
CCN=C1SC(C(=O)Nc2cccc(OCC)c2)CC(=O)N1CC (stereo not given),0.1,4,9,1,87*,-2
